The full ranking holds about 2,900 compounds; the median of “NF-kB SEAP reporter activity, fold change vs agonist alone” is about 0.99, and the highest 2% start at about 2.6. The sample as a whole holds a higher share of the highest values than the screen did.
How the values were obtained:
RAW-Dual [1] = assay: NF-kB SEAP reporter activity, fold change vs agonist alone; higher = enhanced NF-kB activity
How it was run: (§1)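 Cytotoxic wells were those whose IncuCyte confluency was below 70% of agonist controls in both mask sets. The cells were RAW-Dual macrophages at 50,000 cells/well in DMEM on 384-well plates, dosed with 50 nL of library stock by pin tool, stimulated with a PRR agonist 1 h later, and kept at 37 °C, 5% CO2 for 20 hours. IRF and NF-κB reporter activity, as fold change over agonist-alone wells, came from supernatant read by QuantiLuc luminescence and QuantiBlue absorbance, respectively.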

RAW-Dual [2] = assay: NF-kB SEAP reporter activity, fold change vs agonist alone; cytotoxicity flag (confluency mask): cytotoxic (confluency <70% of control); higher = enhanced NF-kB activity
How it was run: as §1

RAW-Dual [3] = assay: NF-kB SEAP reporter activity, fold change vs agonist alone; cytotoxicity flag (confluency mask): not cytotoxic; higher = enhanced NF-kB activity
How it was run: as §1

[4] = agonist: ODN 1826 (TLR9) 0.5 ug/mL
[5] = agonist: Pam2CSK4 (TLR2/6) 0.1 ug/mL
[6] = agonist: Pam3CSK4 (TLR2/1) 0.1 ug/mL
[7] = library stock concentration (final ~1000-fold dilution): 10 mM, cytotoxicity flag (confluency mask): not cytotoxic, agonist: Imiquimod (TLR7) […]
[8] = library stock concentration (final ~1000-fold dilution): 10 mM, cytotoxicity flag (confluency mask): not cytotoxic, agonist: MPLA (TLR4) […]
[9] = library stock concentration (final ~1000-fold dilution): 10 mM water, cytotoxicity flag (confluency mask): not cytotoxic, agonist: Imiquimod (TLR7) […]
[10] = library stock concentration (final ~1000-fold dilution): 10 mM water, cytotoxicity flag (confluency mask): not cytotoxic, agonist: MPLA (TLR4) […]

Structure (SMILES): Cl.NCCOCCOCCNC(=O)Cc1ccc(Nc2nc(NCc3ccc(F)cc3)nc(NCC3CCCCC3)n2)cc1
- NF-kB SEAP reporter activity (RAW-Dual [1]; library stock concentration (final ~1000-fold dilution): 10 mM, cytotoxicity flag (confluency mask): cytotoxic (confluency <70% of control), agonist: Imiquimod (TLR7) […]): 1.05
- NF-kB SEAP reporter activity (RAW-Dual [1]; library stock concentration (final ~1000-fold dilution): 10 mM, cytotoxicity flag (confluency mask): cytotoxic (confluency <70% of control), agonist: MPLA (TLR4) […]): 1.59

Structure (SMILES): Cl.NCCOCCOCCNC(=O)Cc1ccc(Nc2nc(NCc3ccc(F)cc3)nc(NCC3CCCCC3)n2)cc1 (library stock concentration (final ~1000-fold dilution): 10 mM)
- NF-kB SEAP reporter activity (RAW-Dual [2]; agonist: LPS (TLR4) 0.1 ug/mL): 0.643
- NF-kB SEAP reporter activity (RAW-Dual [2]; [4]): 0.852
- NF-kB SEAP reporter activity (RAW-Dual [2]; [5]): 0.738
- NF-kB SEAP reporter activity (RAW-Dual [2]; [6]): 0.911

Structure (SMILES): O=C(Nc1nccs1)C(c1cc(F)ccc1O)N1Cc2ccccc2C1=O (stereo unspecified)
- NF-kB SEAP reporter activity (RAW-Dual [1]; [7]): 0.944
- NF-kB SEAP reporter activity (RAW-Dual [1]; [8]): 0.982

Structure (SMILES): O=C(Nc1nccs1)C(c1cc(F)ccc1O)N1Cc2ccccc2C1=O (stereo unspecified) (library stock concentration (final ~1000-fold dilution): 10 mM)
- NF-kB SEAP reporter activity (RAW-Dual [3]; agonist: LPS (TLR4) 0.1 ug/mL): 0.902
- NF-kB SEAP reporter activity (RAW-Dual [3]; [4]): 0.989
- NF-kB SEAP reporter activity (RAW-Dual [3]; [5]): 0.865
- NF-kB SEAP reporter activity (RAW-Dual [3]; [6]): 1.02

Structure (SMILES): CCOC(=O)CC(=O)O (library stock concentration (final ~1000-fold dilution): 10 mM water)
- NF-kB SEAP reporter activity (RAW-Dual [3]; agonist: LPS (TLR4) 0.1 ug/mL): 1.31
- NF-kB SEAP reporter activity (RAW-Dual [3]; [4]): 1.09
- NF-kB SEAP reporter activity (RAW-Dual [3]; [5]): 1.18
- NF-kB SEAP reporter activity (RAW-Dual [3]; [6]): 1.03

Structure (SMILES): CCOC(=O)CC(=O)O
- NF-kB SEAP reporter activity (RAW-Dual [1]; [9]): 0.955
- NF-kB SEAP reporter activity (RAW-Dual [1]; [10]): 1

Structure (SMILES): CCCCOc1cc(C(=O)NCCN(CC)CC)c2ccccc2n1.Cl (library stock concentration (final ~1000-fold dilution): 10 mM)
- NF-kB SEAP reporter activity (RAW-Dual [3]; agonist: LPS (TLR4) 0.1 ug/mL): 0.994
- NF-kB SEAP reporter activity (RAW-Dual [3]; [4]): 0.959
- NF-kB SEAP reporter activity (RAW-Dual [3]; [5]): 0.866
- NF-kB SEAP reporter activity (RAW-Dual [3]; [6]): 1.09

Structure (SMILES): CCCCOc1cc(C(=O)NCCN(CC)CC)c2ccccc2n1.Cl
- NF-kB SEAP reporter activity (RAW-Dual [1]; [7]): 1.57
- NF-kB SEAP reporter activity (RAW-Dual [1]; [8]): 1.01

Structure (SMILES): CN1CCOC(c2ccccc2)c2ccccc2C1.Cl (stereo unspecified) (library stock concentration (final ~1000-fold dilution): 10 mM water)
- NF-kB SEAP reporter activity (RAW-Dual [3]; agonist: LPS (TLR4) 0.1 ug/mL): 1.36
- NF-kB SEAP reporter activity (RAW-Dual [3]; [4]): 0.943
- NF-kB SEAP reporter activity (RAW-Dual [3]; [5]): 1.05
- NF-kB SEAP reporter activity (RAW-Dual [3]; [6]): 0.969

Structure (SMILES): CN1CCOC(c2ccccc2)c2ccccc2C1.Cl (stereo unspecified)
- NF-kB SEAP reporter activity (RAW-Dual [1]; [9]): 1.12
- NF-kB SEAP reporter activity (RAW-Dual [1]; [10]): 1.03

Structure (SMILES): COc1ccc(S(=O)(=O)N(C(C)=O)c2ccccc2/C=C/c2cc[n+]([O-])cc2)cc1 (library stock concentration (final ~1000-fold dilution): 10 mM)
- NF-kB SEAP reporter activity (RAW-Dual [3]; agonist: LPS (TLR4) 0.1 ug/mL): 1.85
- NF-kB SEAP reporter activity (RAW-Dual [3]; [4]): 2.59
- NF-kB SEAP reporter activity (RAW-Dual [3]; [5]): 1.94
- NF-kB SEAP reporter activity (RAW-Dual [3]; [6]): 1.43

Structure (SMILES): COc1ccc(S(=O)(=O)N(C(C)=O)c2ccccc2/C=C/c2cc[n+]([O-])cc2)cc1
- NF-kB SEAP reporter activity (RAW-Dual [1]; [7]): 2.17
- NF-kB SEAP reporter activity (RAW-Dual [1]; [8]): 1.61

Structure (SMILES): COc1ccc(S(=O)(=O)N(CCO)c2ccccc2CN(C)CC=Cc2ccc(Cl)cc2)cc1 (library stock concentration (final ~1000-fold dilution): 10 mM)
- NF-kB SEAP reporter activity (RAW-Dual [3]; agonist: LPS (TLR4) 0.1 ug/mL): 0.958
- NF-kB SEAP reporter activity (RAW-Dual [3]; [4]): 0.257
- NF-kB SEAP reporter activity (RAW-Dual [3]; [5]): 0.537
- NF-kB SEAP reporter activity (RAW-Dual [3]; [6]): 0.372

Structure (SMILES): COc1ccc(S(=O)(=O)N(CCO)c2ccccc2CN(C)CC=Cc2ccc(Cl)cc2)cc1
- NF-kB SEAP reporter activity (RAW-Dual [1]; [7]): 0.802
- NF-kB SEAP reporter activity (RAW-Dual [1]; [8]): 1.07

Structure (SMILES): C=C1C(CO)C(O)CC1n1cnc2c(=O)nc(N)[nH]c21 (stereo unspecified) (library stock concentration (final ~1000-fold dilution): 10 mM)
- NF-kB SEAP reporter activity (RAW-Dual [3]; agonist: LPS (TLR4) 0.1 ug/mL): 1.32
- NF-kB SEAP reporter activity (RAW-Dual [3]; [4]): 0.996
- NF-kB SEAP reporter activity (RAW-Dual [3]; [5]): 1.37
- NF-kB SEAP reporter activity (RAW-Dual [3]; [6]): 0.846

Structure (SMILES): C=C1C(CO)C(O)CC1n1cnc2c(=O)nc(N)[nH]c21 (stereo unspecified)
- NF-kB SEAP reporter activity (RAW-Dual [1]; [8]): 1.07

Structure (SMILES): CNC1C(O)C(OC2C(NC(=O)C(O)CN)CC(N)C(OC3OC(CN)C(O)C(O)C3O)C2O)OCC1(C)O.O=S(=O)(O)O (stereo unspecified)
- NF-kB SEAP reporter activity (RAW-Dual [1]; [9]): 0.944
- NF-kB SEAP reporter activity (RAW-Dual [1]; [10]): 1.01

Structure (SMILES): CNC1C(O)C(OC2C(NC(=O)C(O)CN)CC(N)C(OC3OC(CN)C(O)C(O)C3O)C2O)OCC1(C)O.O=S(=O)(O)O (stereo unspecified) (library stock concentration (final ~1000-fold dilution): 10 mM water)
- NF-kB SEAP reporter activity (RAW-Dual [3]; agonist: LPS (TLR4) 0.1 ug/mL): 1.03
- NF-kB SEAP reporter activity (RAW-Dual [3]; [4]): 1.09
- NF-kB SEAP reporter activity (RAW-Dual [3]; [5]): 1.3
- NF-kB SEAP reporter activity (RAW-Dual [3]; [6]): 1.14

Structure (SMILES): COc1ccc(C(NC(=O)c2cnc(-c3cccnn3)nc2O)c2ccc(OC)cc2)cc1
- NF-kB SEAP reporter activity (RAW-Dual [1]; [7]): 0.974
- NF-kB SEAP reporter activity (RAW-Dual [1]; [8]): 1.03

Structure (SMILES): COc1ccc(C(NC(=O)c2cnc(-c3cccnn3)nc2O)c2ccc(OC)cc2)cc1 (library stock concentration (final ~1000-fold dilution): 10 mM)
- NF-kB SEAP reporter activity (RAW-Dual [3]; agonist: LPS (TLR4) 0.1 ug/mL): 2.9
- NF-kB SEAP reporter activity (RAW-Dual [3]; [4]): 0.861
- NF-kB SEAP reporter activity (RAW-Dual [3]; [5]): 0.898
- NF-kB SEAP reporter activity (RAW-Dual [3]; [6]): 1.02

Structure (SMILES): O=C(O)c1ccc(Br)c(O)c1 (library stock concentration (final ~1000-fold dilution): 10 mM)
- NF-kB SEAP reporter activity (RAW-Dual [3]; agonist: LPS (TLR4) 0.1 ug/mL): 1.11
- NF-kB SEAP reporter activity (RAW-Dual [3]; [4]): 0.975
- NF-kB SEAP reporter activity (RAW-Dual [3]; [5]): 1.09
- NF-kB SEAP reporter activity (RAW-Dual [3]; [6]): 0.729

Structure (SMILES): O=C(O)c1ccc(Br)c(O)c1
- NF-kB SEAP reporter activity (RAW-Dual [1]; [8]): 1.11

Structure (SMILES): O=C(/C=C/c1ccc(O)c(O)c1)O[C@@H]1CC(O)(C(=O)O)C[C@@H](OC(=O)/C=C/c2ccc(O)c(O)c2)C1O (stereo partly specified) (library stock concentration (final ~1000-fold dilution): 10 mM)
- NF-kB SEAP reporter activity (RAW-Dual [3]; agonist: LPS (TLR4) 0.1 ug/mL): 1.24
- NF-kB SEAP reporter activity (RAW-Dual [3]; [4]): 1.04
- NF-kB SEAP reporter activity (RAW-Dual [3]; [5]): 1.11
- NF-kB SEAP reporter activity (RAW-Dual [3]; [6]): 1.18

Structure (SMILES): O=C(/C=C/c1ccc(O)c(O)c1)O[C@@H]1CC(O)(C(=O)O)C[C@@H](OC(=O)/C=C/c2ccc(O)c(O)c2)C1O (stereo partly specified)
- NF-kB SEAP reporter activity (RAW-Dual [1]; [7]): 0.841
- NF-kB SEAP reporter activity (RAW-Dual [1]; [8]): 1.01

Structure (SMILES): CC(C)NC(=O)C1CCC(n2c(=NC(=O)c3ccc(F)cc3)[nH]c3ccc(CN4CCC(C(C)(C)O)CC4)cc32)CC1 (stereo unspecified) (library stock concentration (final ~1000-fold dilution): 10 mM)
- NF-kB SEAP reporter activity (RAW-Dual [3]; agonist: LPS (TLR4) 0.1 ug/mL): 1.17
- NF-kB SEAP reporter activity (RAW-Dual [3]; [4]): 0.713
- NF-kB SEAP reporter activity (RAW-Dual [3]; [5]): 1.24
- NF-kB SEAP reporter activity (RAW-Dual [3]; [6]): 2.16

Structure (SMILES): CC(C)NC(=O)C1CCC(n2c(=NC(=O)c3ccc(F)cc3)[nH]c3ccc(CN4CCC(C(C)(C)O)CC4)cc32)CC1 (stereo unspecified)
- NF-kB SEAP reporter activity (RAW-Dual [1]; [7]): 1.44
- NF-kB SEAP reporter activity (RAW-Dual [1]; [8]): 0.822

— the supplement of paper PMC10037445
